Screening results (PubChem)
Shown are actives, neighbours in structure and some others; about 1.2% of the full set was active somewhere.
Rv3671c protease = inhibits the M. tuberculosis serine protease Rv3671c | P9WHR9 | inhibition, % at 5.96 µM | 320,000 compounds, 0.048% hits | AID 2606; in the data active = inhibition above about 38%;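 also: extracellular domain of Rv3671c used as enzyme; 0% = enzyme with DMSO and 100% = no enzyme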
Mtb UGM inh = blocks M. tuberculosis UGM enzyme; P9WIQ1; purified UGM, fluorescence polarization probe displacement; inhibition, % at 10 µM; 320,000 compounds, 0.06% hits; in the data active = inhibition above about 10%, passing the limit was not always enough
Target sequence (P9WIQ1 whole entry, looked up): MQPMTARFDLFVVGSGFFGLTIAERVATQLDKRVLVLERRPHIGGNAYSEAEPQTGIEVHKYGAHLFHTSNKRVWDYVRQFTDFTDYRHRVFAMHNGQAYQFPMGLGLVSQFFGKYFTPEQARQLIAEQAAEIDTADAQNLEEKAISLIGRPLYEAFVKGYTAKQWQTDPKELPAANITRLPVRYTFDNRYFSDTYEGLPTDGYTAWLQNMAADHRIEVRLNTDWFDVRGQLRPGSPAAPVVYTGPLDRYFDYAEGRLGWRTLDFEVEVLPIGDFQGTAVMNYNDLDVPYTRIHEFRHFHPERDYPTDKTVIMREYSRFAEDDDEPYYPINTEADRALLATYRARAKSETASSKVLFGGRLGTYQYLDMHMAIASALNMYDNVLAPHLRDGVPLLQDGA
RecA intein inh = blocks M. tuberculosis RecA intein splicing; cell-free RecA intein splicing, fluorescence; inhibition, % (no concentration beside the values); P9WHJ3; 290,000 compounds, 0.75% hits; in the data active = inhibition above about 30%;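 also: 0% = vehicle wells and 100% = reference inhibitor control wells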
Mtb bLac sens = beta-lactam sensitization of Mtb H37Rv; M. tuberculosis H37Rv growth with meropenem, percent inhibition; inhibition, % at 25 µM; 330,000 compounds, 0.27% hits; AID 434955; call rule not given here;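 also: growth measured after seven days incubation then overnight dye step; 0% = bacteria only wells and 100% = bacteria with antibiotic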
CCHF vOTU inh-1 = CCHFV vOTU protease inhibition; 370,000 compounds, 0.55% hits; AID 651958; Pep-AMC fluorescence; inhibition, % at 11.5 µM; also: 0% = vehicle wells with enzyme and 100% = no enzyme wells
CCHF vOTU inh-2 = CCHFV vOTU protease inhibition, confirmation. inhibition, % at 11.5 µM. 1,900 compounds, 17% hits. shares compounds with CCHF vOTU inh-1. Recombinant CCHFV vOTU, Pep-AMC fluorescence
Numbers without * were called inactive. Rule as the data show it, unless noted: active = inhibition above about 30%; inactive = the rest.

`COc1ccc(OC)c(-c2nnc3n2N=C(c2ccc(OC)c(OC4CCCC4)c2)CS3)c1` gave Rv3671c protease 12, Mtb UGM inh 4, Mtb bLac sens 24, CCHF vOTU inh-1 32* and CCHF vOTU inh-2 23.
`CCCCn1c(NC(=O)c2ccccc2)c(C#N)c2nc3ccccc3nc21` gave CCHF vOTU inh-1 121* and CCHF vOTU inh-2 90*.
`O=C(CSc1nnc(-c2ccccc2Br)o1)Nc1nncs1` gave Rv3671c protease 0, Mtb UGM inh 0, RecA intein inh 4, Mtb bLac sens -9, CCHF vOTU inh-1 30* and CCHF vOTU inh-2 -22.
CCCCN(C)C(=O)c1ccc(Nc2nc(C(N)Cc3ccc(C(F)(F)F)cc3)cs2)nc1 (stereo unspecified) was read as CCHF vOTU inh-1 32* and CCHF vOTU inh-2 -9.
COc1cccc(Oc2nc(-c3ccccc3O)nc3ccccc23)c1 was read as Rv3671c protease 3, Mtb UGM inh 0, RecA intein inh -1, Mtb bLac sens inconclusive and CCHF vOTU inh-1 -3.
Screening CCOc1ccc(NC(=O)CN(C)C(=O)c2ccc(C)o2)cc1OCC returned Rv3671c protease -2, Mtb UGM inh 1, RecA intein inh -1, Mtb bLac sens -2, CCHF vOTU inh-1 32* and CCHF vOTU inh-2 -23.
`Cc1cc(N2CCNC[C@@H]2C)ccc1N1CCN(Cc2ccccc2)[C@H](C)C1` gave CCHF vOTU inh-1 -13.
For Cc1ccc(NC(=O)CSc2nnc(-c3cc(-c4ccc(Cl)cc4)n[nH]3)n2N)cc1 the results were CCHF vOTU inh-1 99* and CCHF vOTU inh-2 -1.
Screening N#Cc1c(-c2ccccc2)nc(SCC(=O)Nc2ccc(OC(F)(F)Cl)cc2)[nH]c1=O returned Rv3671c protease -34, Mtb UGM inh -2, RecA intein inh 19, Mtb bLac sens -9, CCHF vOTU inh-1 31* and CCHF vOTU inh-2 16.
`Cc1ccc(S(=O)(=O)Nc2ccc3cc([N+](=O)[O-])ccc3c2[N+](=O)[O-])cc1` gave CCHF vOTU inh-1 31* and CCHF vOTU inh-2 23.
`CCOC(=O)c1nn(-c2ccc(F)cc2)c(=O)c2c(N)scc12` gave Rv3671c protease -8, Mtb UGM inh 1, RecA intein inh 22, Mtb bLac sens 0 and CCHF vOTU inh-1 0.
For N#Cc1c(-c2ccccc2)nc(SCC(=O)Nc2ccccc2)[nH]c1=O the results were Rv3671c protease -2, Mtb UGM inh 3, Mtb bLac sens -3 and CCHF vOTU inh-1 14.
For COC(=O)[C@H](CC(C)C)N(CCc1cn(Cc2ccc(C)cc2)nn1)S(=O)(=O)c1ccc(F)cc1Br the results were CCHF vOTU inh-1 7.
COc1cc(-n2c(C)nc3cc(C(=O)N4CCCN(C(C)=O)CC4)ccc32)cc(OC)c1OC was read as CCHF vOTU inh-1 0.
For COc1ccc2c(c1)[n+](=O)c(C(C)=O)c(C)n2[O-] the results were Rv3671c protease 2, Mtb UGM inh -1, RecA intein inh -3, Mtb bLac sens 3 and CCHF vOTU inh-1 5.
Screening O=c1[nH]c2cc3ccccc3cc2nc1-c1nnnn1C1CCCC1 returned CCHF vOTU inh-1 30* and CCHF vOTU inh-2 11.
Screening Cc1ccc(C(=O)N2CCCC(Nc3ccc(F)cc3)C2)cc1C (stereo unspecified) returned Rv3671c protease 7, Mtb UGM inh -4, RecA intein inh 0, Mtb bLac sens inconclusive, CCHF vOTU inh-1 30* and CCHF vOTU inh-2 4.
Screening CC(C)(C)c1ccc(S(=O)(=O)Nc2ccc(C(O)(C(F)(F)F)C(F)(F)F)cc2)cc1 returned CCHF vOTU inh-1 49* and CCHF vOTU inh-2 10.
For Cc1ccc(C=Nn2c(-c3n[nH]c4c3CCC4)n[nH]c2=S)o1 the results were CCHF vOTU inh-1 9.
Screening O=C(Nc1c(-c2ccccc2)[nH][nH]c1=O)c1ccc2c(c1)OCO2 returned CCHF vOTU inh-1 10.
`CCOC(=O)N1C(=O)C[C@](Sc2ccc(OC)cc2)(C(=O)N2CCN(C(C)=O)CC2)[C@H]1c1ccc(OC)cc1` gave CCHF vOTU inh-1 -7.
Screening CC(=O)N(/N=C1\Sc2ccccc2C1=O)c1cccc(C)c1 returned Rv3671c protease -142, Mtb UGM inh 1, RecA intein inh 8, Mtb bLac sens 34, CCHF vOTU inh-1 36* and CCHF vOTU inh-2 37*.
Screening COC(=O)[C@]12C[C@H](CC(=O)N3CCSCC3)C(=O)N(Cc3ccc(Cl)cc3Cl)C1=C[C@H](C(C)(C)C)O[C@@H]2C returned CCHF vOTU inh-1 20.
`O=C(Nc1sc2c(c1C(=O)O)CCCCC2)c1ccccc1F` gave Rv3671c protease -1, Mtb UGM inh 3, RecA intein inh -2, Mtb bLac sens -2, CCHF vOTU inh-1 37* and CCHF vOTU inh-2 -5.
Screening CCCCCCCCNS(=O)(=O)/C=C/c1ccccc1CNC(=O)OC(C)(C)C returned CCHF vOTU inh-1 36* and CCHF vOTU inh-2 16.
O=C(CCN1C(=O)/C(=C\C=C\c2ccccc2)SC1=S)Nc1cccc(C(=O)O)c1 was read as Rv3671c protease -12, Mtb UGM inh 3, RecA intein inh 8, Mtb bLac sens 0, CCHF vOTU inh-1 33* and CCHF vOTU inh-2 5.
CCOC(=O)[C@]12CCCC=C1N(CCc1ccc(OC)c(OC)c1)C(=O)[C@H](CC(=O)N1CCCC1)C2 was read as CCHF vOTU inh-1 33* and CCHF vOTU inh-2 -23.
Screening CC(=O)c1ccc(NC(=O)C2=CC(c3ccco3)=NS(=O)(=O)N2C)cc1 returned Rv3671c protease -4, Mtb UGM inh 1, RecA intein inh -2, Mtb bLac sens 0, CCHF vOTU inh-1 33* and CCHF vOTU inh-2 -1.
CCOC(=O)c1cnc(Nc2ccccc2)nc1C(F)(F)F was read as Rv3671c protease 2, Mtb UGM inh -1, RecA intein inh 1, Mtb bLac sens -1, CCHF vOTU inh-1 34* and CCHF vOTU inh-2 -4.
Oc1ccc(CNc2ccccc2F)c2cccnc12 was read as Rv3671c protease 6, Mtb UGM inh -2, RecA intein inh -3, Mtb bLac sens 95 and CCHF vOTU inh-1 14.
Screening CCOC(=O)N=Nc1c2ccccc2c2nc3no[nH]c3nc12 returned CCHF vOTU inh-1 59* and CCHF vOTU inh-2 86*.
For O=C(O)c1cccc(NC(=S)N/N=C/c2ccccc2OCc2ccc(Br)cc2)c1 the results were Rv3671c protease -62, Mtb UGM inh 2, RecA intein inh 16, Mtb bLac sens 8, CCHF vOTU inh-1 30* and CCHF vOTU inh-2 12.
For COc1ccc(COC(=O)Oc2ccc(CNC(C)=O)cc2OC)c([N+](=O)[O-])c1 the results were Rv3671c protease -6, Mtb UGM inh -1, RecA intein inh -4, Mtb bLac sens -8 and CCHF vOTU inh-1 -1.
`c1ccc(Nc2ccc(Nc3ccccc3)cc2)cc1` gave Rv3671c protease 11, Mtb UGM inh -1, Mtb bLac sens 62 and CCHF vOTU inh-1 1.
CCOC(=O)C1=C(C)OC(=CC=Cc2ccccc2)C1=O was read as CCHF vOTU inh-1 30* and CCHF vOTU inh-2 -9.
